# Laboratory results from PubChem BioAssay AID1745857 (National Center for Advancing Translational Sciences (NCATS), 2022).
# In all, about 120,000 compounds went through this assay and about 370 (0.31%) were called active. Not shown: some 4% with an inconclusive outcome. The call rests on the fitted dose curve. For the sample, actives were picked, then their nearest neighbours and some compounds at random.
# Assay: Primary qHTS Assay for Foot and Mouth Disease Virus Antivirals against NCGC Sytravon and CBC Compound Libraries: Renilla Luciferase Signal; further: nearly all actives have a fitted effect of over 55% in size
# Conditions: FMDV replicon cells; series mostly up to 57.5 µM; activity change, negative = inhibition: at the top concentration
# On the % scale 0 is the no-effect control and ±100 the full control effect; potency means the concentration at half of the fitted maximal effect.
SMILES,"activity change, negative = inhibition",Potency
CCn1c(C)cc(C(=O)Cn2nc(C)c(C)c(C#N)c2=O)c1C,-1.09% (inactive),–
O=C(Cc1c[nH]c2ccccc12)N1CCN(C(=O)c2ccccc2)CC1,-4.71% (inactive),–
Cn1c(=O)c2nc(SCC(=O)NCc3ccc(Cl)cc3)n(C)c2n(C)c1=O,-0.19% (inactive),–
NCCOc1ccc(C(F)(F)F)cc1,6.43% (inactive),–
CCc1ccc(/C=C/C(=O)c2cc3ccccc3oc2=O)cc1,47.5% (inactive),–
COc1ccc(-c2c(C)c3ccc(O)c(C)c3oc2=O)cc1,8.34% (inactive),–
Cc1ccc(N/N=C/C=C/c2ccccc2)cc1Cl,7.3% (inactive),–
CCCOc1ccc(NC(=O)COc2cccc(C)c2C)c2cccnc12,-14.9% (inactive),–
O=C(COc1ccc2c(c1)CCC2)OCC(=O)c1ccc2c(c1)OCCO2,5.29% (inactive),–
Fc1cc(CSc2nncn2C2CC2)c2ncccc2c1,34.1% (inactive),–
CCOc1cccc2c(C)nc(Nc3nc(CSc4ccc(C)cc4)cc(=O)[nH]3)nc12,-3.54% (inactive),–
O=C(O)c1ccc(CNCc2ccco2)cc1,5.71% (inactive),–
c1ccc(N2CCN(c3nc(N4CCCCC4)nc4nccnc34)CC2)cc1,-1.01% (inactive),–
CCOC(=O)CN1C(C(=O)c2ccccc2)=C(OC(=O)CC)c2ccccc2S1(=O)=O,1.36% (inactive),–
O=C(COc1ncnc2ccccc12)Nc1ccccc1Cl,5.08% (inactive),–
Cc1cc2oc(=O)cc(CN3CCN(c4ccccc4)CC3)c2cc1O,2.61% (inactive),–
COc1c(C)cccc1C(=O)Nc1cccc2ncccc12,-15.8% (inactive),–
Cn1c(=O)c2c(ncn2CC(=O)NCCc2cccc(F)c2)n(C)c1=O,-3.59% (inactive),–
CCc1nnsc1C(=O)NC(C)c1cccc(OC(C)C)c1 (centres undefined),0.925% (inactive),–
C=C(C)CN1CCN(c2oc(C3CC3)nc2C#N)CC1,0.962% (inactive),–
Cc1cccc2nc(-c3ccc(N4CCOCC4)cc3)c(Nc3ccc4c(c3)OCCO4)n12,0% (inactive),–
Cc1ccc(NS(=O)(=O)c2c(C)[nH]c(C)c2C(=O)N2CCCCC2)c(C)c1,0% (inactive),–
COC(=O)c1ccc(Cl)cc1NC(=O)Cn1c(=O)n(Cc2ccc(F)cc2)c(=O)c2ccccc21,-6.04% (inactive),–
CN(Cc1ccc2c(c1)OCCO2)CC(O)COc1ccccc1C(C)(C)C (centres undefined),-3.65% (inactive),–
Fc1cccc(-c2nc(COc3ccc4ccc(C(F)(F)F)nc4c3)co2)c1,12.5% (inactive),–
CN1CC[C@H](c2c(O)cc(O)c3c(=O)cc(-c4ccccc4Cl)oc23)[C@H](O)C1,–,1000 nM (active)
O=C(COc1ccccc1)NCc1ccc2c(c1)CCN2C(=O)c1ccc(F)cc1,6.8% (inactive),–

SMILES,"activity change, negative = inhibition",Potency
O=C(NC(Cc1cccc(F)c1)c1cccc(F)c1)C1CCOCC1 (centres undefined),13.2% (inactive),–
COc1ccc(CSc2nnc(C3CC3)n2C2CC2)cc1F,0.293% (inactive),–
CC(C)(C)C(=O)NCCCC(=O)NCCc1ccccc1,3.52% (inactive),–
O=C(CN1CCCC(C(F)(F)F)C1)Nc1cccc2ncccc12 (centres undefined),-0.05% (inactive),–
C[C@@H](C(=O)N1CCN(c2ccccc2)CC1)n1cnc2ccccc2c1=O,3.94% (inactive),–
CN(C)S(=O)(=O)c1cccc(C(=O)Nc2cccc(Oc3ccccc3)c2)c1,14.5% (inactive),–
COc1ccc(-c2csc3c2NC(=O)CC3c2ccc(OCC(N)=O)c(OC)c2)cc1 (centres undefined),–,2820 nM (active)
NS(=O)(=O)c1ccc(NC(=O)COc2ncnc3ccc(Br)cc23)cc1,-11% (inactive),–
Cc1ccccc1Nc1nc(-c2ccc([N+](=O)[O-])cc2)nc2ccccc12,-13.7% (inactive),–
CC(C)Cn1c(=O)c2ccccc2n2c(SCC(=O)Nc3ccc(F)cc3F)nnc12,-5.31% (inactive),–
COc1cccc(CNC(=O)C2CCC(CNS(=O)(=O)c3cccs3)CC2)c1 (centres undefined),8.54% (inactive),–
O=C(NC1CCCCC1)c1ccc2c(c1)N(Cc1ccc(Cl)cc1)C(=O)c1ccccc1S2=O (centres undefined),17.7% (inactive),–
CCC(C)NC(=O)COc1ccc2c(C)cc(=O)oc2c1 (centres undefined),-9.07% (inactive),–
CC1(C)CC(=O)C2=C(C1)N(Cc1ccccc1)C(CCC1CCCCC1)=NC2(C(F)(F)F)C(F)(F)F,4.12% (inactive),–
CS(=O)(=O)N(CC(=O)N1CCc2ccccc2C1)c1cc(C(F)(F)F)ccc1Cl,254% (inactive),–
O=C(NCc1cccnc1)C(=O)NCC(c1cccnc1)N1CCN(c2ccccc2)CC1 (centres undefined),-12.2% (inactive),–
CCc1ccc(/C=C(\C#N)C(=O)NC2CC2)s1,0% (inactive),–
COc1ccccc1N1CCN(C(CNC(=O)C(=O)NCc2ccc(C)cc2)c2cccnc2)CC1 (centres undefined),–,7080 nM (active)
Cc1cnc(NC(=O)c2nc(C)n(-c3ccc(F)cc3)n2)s1,0.0004% (inactive),–
N#Cc1ccccc1COC(=O)c1ccccc1NCCO,17.4% (inactive),–
O=C(CC1(O)C(=O)N(CN2CCOCC2)c2ccccc21)c1ccc2ccccc2c1 (centres undefined),69.4% (inactive),–
Cc1ccc(C(=O)O)cc1S(N)(=O)=O,2% (inactive),–
CC(Oc1ccc(C#N)cc1)C(=O)NC(C1CC1)C1CC1 (centres undefined),10.9% (inactive),–
Cc1nc2cc(NC(C(=O)Nc3ccc(F)cc3)c3ccccc3)ccc2o1 (centres undefined),99.2% (inactive),–
CCOc1ccc(NC(=O)CCc2ncc(-c3ccccc3F)o2)cc1,-13.1% (inactive),–
Cc1cc(C(C)(C)C)cc(C)c1CCNC(=O)c1ccc(NC(=O)CC#N)cc1,-11.7% [at 1.06 µM] (inactive),–
FC(F)(F)c1ccccc1C(c1ccccc1)N1CCCNCC1 (centres undefined),-10.5% (inactive),–
